Out of some 200,000 compounds screened, about 18,000 (9%) were called active. What follows is part of a selection rich in actives, with near analogues and random picks from the rest. Values without a mark were called inactive. No stated cut-off is given here; in the data, active means inhibition above about 50%; inactive means the rest.

The nature of the assay: antileishmanial activity against promastigotes – primary screen (AID 1063).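 Further: promastigotes grown with compound for 44 hours at 28 °C.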 Particulars: Leishmania major promastigotes, resazurin fluorescence viability; at 10 µM; active compounds read high.
Take `CCNC(=O)COC(=O)/C=C/c1c(C)nn(Cc2cccc(OC)c2)c1Cl`: the inhibition is -3.81%.
Turning to `O=C1CCCCC(=O)c2ccccc2N1`, the inhibition is 0.26%.
Take `O=C(Nc1nnc(Cc2ccccc2)s1)c1cnccn1`: the inhibition is 1.06%.
As for `CCOC(=O)c1c(NC(=O)C2CCN(S(=O)(=O)c3ccc(Cl)cc3)CC2)sc2c1CCCC2`, the figure is 6.41%; as for `COc1ccc(S(=O)(=O)N2CCCCCC2)cc1C(=O)OCC(=O)Nc1cc(C)on1`, 3.73%; as for `CC(=O)c1c(-c2ccccc2)c2ccccc2[nH]c1=O`, -2.95%.
Turning to `CN(C)C(=O)c1cccn(Cc2cccc(C(F)(F)F)c2)c1=O`, the inhibition is -8.4%.
`Cc1ccc(CC2CC(=O)N(c3nc(C)cc(C)n3)C2=O)cc1` (stereo not drawn): the inhibition was -5.05%.
Turning to `CCc1c(SCCC(=O)O)nc2ccccc2c1C`, the inhibition was -1.78%.
As for `COCCn1c(=O)[nH]c(=O)c2cc(C(=O)c3cc(OC)ccc3O)cnc21`, the figure is 0.78%; as for `CCC(C)C(=O)Nc1cc([N+](=O)[O-])ccc1Cl` (stereo not drawn), 72.6% (active); as for `CC(C)C(NC(=O)C1CCC(C(C)(C)C)CC1)C(=O)NCCCN1CCCCC1` (stereo not drawn), 4.42%.
As for `COc1ccc(C(=O)Nc2ccc(CN3CCOCC3)cc2)cc1`, the inhibition is 0.71%.
As for `Cc1c(CN2CCC(CO)(CCOc3ccccc3)CC2)[nH]c2ccc(Cl)cc12`, the inhibition is 100% (active).
As to `CCOC(=O)c1sc(/N=C/C2=C(O)CC(C)(C)CC2=O)c(C(=O)OCC)c1C`, the inhibition was -3.8%.
As to `COc1ccc(C2C(C#N)=C(N)N(c3ncn[nH]3)C3=C2C(=O)CCC3)cc1` (stereo not drawn), the inhibition is -5.04%.
With `C=C(C)C1CC=C(C)/C(=N/NC(=O)CCCNc2cccc(C)c2)C1` (stereo not drawn) the figure was -1.55%; with `O=C(CCc1ccccc1)Nc1ccc(NC(=O)C2CCCCC2)nc1`, 6.33%.
Consider `Cc1ccc(C)c(S(=O)(=O)N2CCN(CC(=O)Nc3ccc([N+](=O)[O-])cc3)CC2)c1`, for which the inhibition was 26.5%.
With `COCCCNC(=O)CNC(=S)N(Cc1cc(OC)c(OC)c(OC)c1)C1CCCC1` the figure was -3.29%; with `CN(C)C=NC(=O)c1cccn1-c1ncc(C(F)(F)F)cc1Cl`, -3.59%; with `CCCn1nc(Oc2nc(NC(C)C)nc(N(C)C)n2)ccc1=O`, 7.02%.
In the case of `COc1ccc(-c2[nH]ncc2CN(C)Cc2cccnc2)c(F)c1`, the inhibition was 5.13%.
With `COc1ccc(O)c(C(=O)c2cnc3c(c2)c(-c2ccc(F)cc2)c(C#N)c(=O)n3C)c1` the figure was 52.4% (active); with `COc1ccc(/C=C/CN2CCCC(C(=O)c3cc(F)ccc3F)C2)cc1` (stereo not drawn), 81.1% (active); with `Cc1ccc(CC(=O)Nc2cccc(C#N)c2)cc1`, -0.29%.
Regarding `Cc1c(Cl)cccc1NC(=O)CSc1ccc(-c2cccnc2)nn1`, the inhibition was 10.9%.
Take `COc1ccccc1C(=O)NN1C(=O)C2C3C=CC(O3)C2C1=O` (stereo not drawn): the inhibition is -5.97%.
`O=C(Cc1ccc(S(=O)(=O)N2CCOCC2)s1)NCCC(c1ccccc1)c1ccccc1`: the inhibition is 98.1% (active).
As for `CCCCN(C(=O)c1ccc(OC(F)(F)F)cc1)c1c(N)n(CCC)c(=O)[nH]c1=O`, the figure is -4.12%; as for `CC(=O)n1cc([C@H]2C=C(C(=O)N3CCOCC3)O[C@@H](OCc3ccc(CO)cc3)C2)c2ccccc21`, 0.43%; as for `O=C(Nc1ccc(F)cc1)N1CCN(c2ccc(F)cc2)CC1`, -0.19%.
In the case of `Cc1ccc(C(=O)N2CCCC(c3ccccc3)=N2)cc1`, the inhibition is 16.1%.
With `CC1CN(C(=O)c2ccc3c(c2)OCO3)OC(c2ccccc2)O1` (stereo not drawn) the figure was 71.5% (active); with `O=C(CSc1ncn[nH]1)NCc1ccc2c(c1)OCO2`, -2.48%; with `CCC1CCCCN1C(=O)CSc1nc2c(c(=O)n(C)c(=O)n2C)n1C` (stereo not drawn), -6.11%.
`O=C1CCCC2=C1C(c1ccccc1)n1c(s/c(=C/c3cccc(F)c3)c1=O)=N2` (stereo not drawn): the inhibition was 60.3% (active).
For the compound `O=C(Cc1ccccc1Cl)N1CCN(c2ccccn2)CC1`, the inhibition was -2.27%.
With `CN(C)N(C)C(=O)C(O)(c1ccccc1)c1ccccc1` the figure was -4.98%.
As for `CSCCC(NC(=O)c1cc([N+](=O)[O-])cc([N+](=O)[O-])c1)c1nc2ccccc2[nH]1` (stereo not drawn), the figure is 96.8% (active); as for `CCN1CCc2nc(NC(=O)c3cc(F)c(F)cc3Cl)sc2C1`, -0.49%.
For the compound `O=C(O)/C=C/c1cn(Cc2ccccc2)nc1-c1cccs1`, the inhibition is -1.31%.
As to `CCOc1ccc(S(=O)(=O)n2ccnc2)c2ccccc12`, the inhibition was -5.02%.
Consider `CCN(CC(=O)NCc1cccs1)C(=O)c1ccccc1F`, for which the inhibition was 35%.
Regarding `Cc1ccc2nc3n(c(=O)c2c1)CCC3`, the inhibition is -7.48%.
Take `O=C(CN1C(=O)C2C3C=CC(C3)C2C1=O)NCCc1ccccc1Cl` (stereo not drawn): the inhibition is 0.65%.
For the compound `O=C(CSc1c2c(nc3ccc(Cl)cc13)CCCC2)NCc1ccco1`, the inhibition was 39.9%.
`O=C(c1ccc2c(c1)C(=O)N(c1ccc(Cl)cc1)C2=O)N1CCN(c2ccccn2)CC1`: the inhibition was -5.18%.
Turning to `CCCNC(=S)N1CCC(NC(=O)C23CC4CC(CC(C4)C2)C3)CC1`, the inhibition was -3.43%.
Turning to `Cc1ccccc1C(CC(=O)c1cccs1)C(C#N)C#N` (stereo not drawn), the inhibition was 83.5% (active).
With `Cc1cc(C)cc(C(=O)N2CCN=C2SCc2ccc([N+](=O)[O-])cc2)c1`, the inhibition was 20.5%.
As to `CCN(CC)C(=O)CN(c1cccc([N+](=O)[O-])c1)S(=O)(=O)c1ccccc1`, the inhibition was -3.8%.
As to `COc1ccc(C(=O)CSc2nnnn2C)c(OC)c1`, the inhibition was -1.53%.
With `CCOc1ccc(-c2n[nH]c(C)c2-c2ccccn2)c(O)c1`, the inhibition is 5.25%.
Regarding `CN(C)CC(C)(C)CNC(=O)c1cc(Br)cc(Br)c1O`, the inhibition was -1.61%.
In the case of `O=S(=O)(Cc1ccccc1)c1nc2ccccc2n1Cc1ccccn1`, the inhibition is 10.6%.
Regarding `CC1=NN(C(=O)CCCc2ccccc2)C(O)(C(F)(F)F)C1` (stereo not drawn), the inhibition is -11.2%.
For `CCc1c(C)nc2cc(C)[nH]n2c1=O`, the inhibition is 65% (active).
Turning to `O=C(Nc1ccncc1)c1ccccc1[N+](=O)[O-]`, the inhibition is 11.9%.
Turning to `O=C(Nc1ccc2ccccc2c1)/C(=C/c1cccc(Br)c1)NC(=O)c1ccco1`, the inhibition is 76.3% (active).
With `O=C(NC1CCc2ccccc21)C12CN(Cc3ccccc3)CC1C(c1cccc([N+](=O)[O-])c1)=NO2` (stereo not drawn), the inhibition is 58.3% (active).
With `COc1ccc(CNC(=O)CN2CCC(n3nnc4cc(F)ccc43)CC2)cc1` the figure was 2.66%; with `CC(O)c1nc2ccccc2n1Cc1ccc([N+](=O)[O-])cc1` (stereo not drawn), -2.56%.

The record behind these values is PubChem BioAssay AID1063 (University of Pittsburgh Molecular Library Screening Center, 2008).
